# Screening results (PubChem BioAssay)
# p53ts 39C tox: qHTS Screen for Compounds that Selectively Target Cancer Cells with p53 Mutations: Cytotoxicity of p53ts Cells at the Nonpermissive Temperature | H1299-p53A138V viability at 39C, ATP luminescence, 24 h | Potency, µM (top dose mostly 46.1 µM), most hits filed as cytotoxic | 1.5% of 130,000 active | AID 902, 2007; also: nearly all actives have a fitted effect of over 55% in size
# p53ts 32C kill: qHTS Screen for Compounds that Selectively Target Cancer Cells with p53 Mutations: Cytotoxicity of p53ts Cells at the Permissive Temperature; Potency, µM (titrated, usually from 46.1 µM), usual class: cytotoxic; H1299-p53A138V at 32C, ATP luminescence viability, 24 h; 0.93% of 130,000 active; AID 924, 2007; also: nearly all actives have a fitted effect of over 55% in size
#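 ATP-content luminescence (ATPlite) read-out after 24 h compound exposure at 32C in H1299-p53A138V cells (600/well). Tested up to 46 uM. Normalized to DMSO (0%) and 100 uM tamoxifen (100% killing); Hill-fit AC50.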
# Imprint erasure: qHTS Assay for Compounds that Induce Erasure of Genomic Imprints | mouse ES Peg3-LacZ reporter, beta-gal luminescence, 40 h | Potency, µM (highest dose often 60.7 µM), most hits filed as activators | 0.02% of 110,000 active | AID 1948, 2009
#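 Gelatin-coated wells received 300 freshly trypsinized female ES cells with a Peg3LacZ-Neo reporter on the maternal allele, then incubated 40 hours at 37C. BetaGlo was added for 5 minutes at room temperature before a single luminescence read.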
# Hits are given with their value; 0 = inactive; ? = inconclusive; - = not tested or not shown; [ ] = dose if it differs, or a comment. Hits are enriched below; roughly 1.8% of the tested compounds scored in any of these assays. Calls follow the shape of the dose curve; as a rule, active = well fitted curve in the direction sought with a large enough effect; inconclusive = small, poorly fitted or top-dose-only effect, or another doubt; inactive = no such curve, though single readings can be large; an effect the other way counts as inactive or inconclusive.
SMILES,p53ts 39C tox,p53ts 32C kill,Imprint erasure
COc1ccc(CNC(=O)CSc2nnc(C)c3c(C)n(-c4ccccc4)nc23)c(OC)c1,12.6µM,0,0[10.9 µM]
COCc1cc(CN2CCCC2)c(O)c2ncccc12,?,0,0
CCOC(=O)N1CCc2c(sc3c2c(=O)n(CCc2ccccc2)c(=O)n3CC(=O)Nc2ccc(C)cc2)C1,0,0,0[10.9 µM]
O=c1[nH]c(=S)c2[nH]c(=O)n(-c3ccccc3)c2[nH]1,0[9.22 µM],0[9.22 µM],0[10.9 µM]
COc1ccc(CNC(=O)C(=O)Nc2c3c(nn2-c2ccccc2)CSC3)cc1,0,0,0[10.9 µM]
COc1cccc(/C=C(\C#N)c2nc3ccc(C)cc3[nH]2)c1,0,0,0[10.9 µM]
Oc1c(CN2CCCCC2)cc(COCc2ccccc2)c2cccnc12,0,0,0
O=C1NCCCC1C(=O)N/N=C/c1ccccc1O (stereo not drawn),0,0,-
CCOc1ccc(C(=O)Nc2ccc(-c3nc4cc(C)ccc4o3)cc2)cc1,0,0,0[10.9 µM]
O=C(CN1C(=O)C2(SCC(=O)N2c2cccc(Cl)c2)c2ccccc21)NCc1ccccc1 (stereo not drawn),0,0,0[10.9 µM]
CC(C)CO/N=C1/[C@H]2O[C@@H]2[C@@H](O)[C@H]2[C@H]1CCn1c(=O)n(-c3ccccc3)c(=O)n12,0[9.22 µM],0[9.22 µM],-
C=CCc1c(C)nc2nc(SCC(=O)Nc3ccc(C)c(C)c3)nn2c1C,12.6µM,0,0[10.9 µM]
O=c1oc(-c2cccs2)nc2sc3c(c12)CCCCC3,10µM,12.6µM,0
COc1ccc(-n2c(/C=C/c3cccc(C(F)(F)F)c3)nc3ccccc3c2=O)cc1Cl,0,0,0[10.9 µM]
O=C(COc1ccccc1F)Nc1ccc2nc(SCC(=O)N3CCc4ccccc43)sc2c1,0,0,0[10.9 µM]
CCOC(=O)c1ccc(NC(=O)c2nc(S(=O)(=O)Cc3ccccc3)ncc2Cl)cc1,12.6µM,0,0[10.9 µM]
CCN(CC)CCNC(=O)Nc1ccc2c(c1)N(Cc1ccccc1)C(=O)c1ccccc1S2,20µM,0,0[10.9 µM]
COc1ccc(-c2ccc(-c3nnn(CC(=O)N4CCOCC4)n3)cc2)cc1,?,2.51µM,0
C#CCCCO/N=C1/[C@H]2O[C@@H]2[C@@H](O)[C@H]2[C@H]1CCn1c(=O)n(Cc3cc4c(cc3Cl)OCO4)c(=O)n12,0[9.22 µM],0[9.22 µM],-
Cc1cc(O)cc(=O)n1Cc1ccco1,0,0,0
CC(=O)C1=C(c2ccccc2)N(C(C)=O)n2c(nnc2C2CCCCC2)S1,0,0,0[10.9 µM]
[Cu].[O-]/N=C1/C(=[OH+])Nc2ccccc21.[O-]Nc1c(O)[nH]c2ccccc12,0[9.22 µM],0[9.22 µM],-
COc1ccc2c(CNCc3cccs3)c(C(=O)O)n(Cc3ccccc3C)c2c1,0,0,0[10.9 µM]
CC1CCN(C(=O)CSc2nc3ccccc3nc2Cc2ccccc2)CC1,0,0,0[10.9 µM]
COc1ccc(-c2cn3ccccc3n2)cc1OC,5µM,3.2µM,0
SMILES,p53ts 39C tox,p53ts 32C kill,Imprint erasure
c1c2c(cc3sc(N4CCCCC4)nc13)OCO2,10µM,6.31µM,0
Cc1ccc(NC(=O)c2cc(S(=O)(=O)NC3CCCCCC3)ccc2F)cc1F,0,?,0[10.9 µM]
CCCCOc1ccc(C(=O)O)cc1,0,0,0
CCCCN(C)CC(O)Cn1cc(/C=C/C(=O)c2ccc(OC)c(OC)c2)c2ccccc21 (stereo not drawn),15.8µM,20µM,?
Cc1ccc(OCc2nc(-c3ccccn3)no2)c(Br)c1,?,10µM,0
CO[C@@H]1COC(=O)C/C=C\[C@H](C)[C@H](OC)COC(=O)[C@H]2CCCN2C(=O)C/C=C\[C@H]1C,0[9.22 µM],0[9.22 µM],-
Oc1ccc(Cl)c2cccnc12,0,0,0
Cc1ccc(N2CCN(C(=O)c3cnn(-c4ccc(C)c(C)c4)c3C3CCNCC3)CC2)c(C)c1,20µM,0,0[10.9 µM]
COc1ccc(N(C(=O)COc2ccccc2OC)S(=O)(=O)c2ccc(Cl)cc2)cc1,0,0,0[10.9 µM]
COCc1nn2cc(-c3ccc(C)cc3)nc2s1,12.6µM,10µM,0[10.9 µM]
COc1cccc(-c2cc(NCc3cccc(C)c3)ncn2)c1,0,0,0
CC(=O)Oc1c(S(=O)(=O)c2ccc(C)cc2)c(C)nn1C(C)(C)C,0,0,0
CC(C)CN(CC(C)C)c1nc(-c2ccc(Cl)cc2)nc2ccccc12,0,0,0[10.9 µM]
Cc1cc(Cl)ccc1NC(=O)CSc1nc2c(c(=O)[nH]1)CCC2,0,0,0[10.9 µM]
Cc1nn(-c2ccccc2)c2nc(C3CC3)cc(C(=O)Nc3cccc(F)c3)c12,0,0,0[10.9 µM]
Cc1cccc(NC(=O)c2sc3nc4c(cc3c2N)CCCCCC4)c1C,0,0,0[10.9 µM]
CCc1ccc(CNC(=O)c2ccc(CSc3nc4ccncc4n3Cc3ccccc3)cc2)cc1,0,0,0[10.9 µM]
COc1nc(N)nc2c1ncn2[C@@H]1C[C@H](O)[C@@H](CO)O1,0[9.22 µM],0[9.22 µM],?
CCOc1ccc(CN2C(=O)c3ccccc3Sc3ccc(C(=O)NCc4ccc(C)cc4)cc32)cc1,0,0,0[10.9 µM]
CCc1ccc(C2=CC(c3cccc(OC)c3OC)n3c(nc4ccccc43)N2)cc1 (stereo not drawn),15.8µM,10µM,0[10.9 µM]
COC(=O)c1ccccc1NC(=O)c1cc(C)nc2c1c(C)nn2-c1ccc(C)cc1,0,0,0[10.9 µM]
CCOC(=O)c1c(NC(=O)c2cc3nc(-c4ccccc4)cc(C(F)(F)F)n3n2)sc2c1CCC(C)C2 (stereo not drawn),0,0,0[10.9 µM]
CSc1cccc(NS(=O)(=O)c2ccc3[nH]cc(C(=O)N4CCCC4)c(=O)c3c2)c1,0,0,0[10.9 µM]
CCC(C(=O)NCCc1ccc(SC)cc1)n1nc(C)c2sc3ccccc3c2c1=O (stereo not drawn),0,0,0[10.9 µM]
COc1ccc(-c2cc(C(=O)N/N=C\c3cc(OC)c(OC)c(OC)c3)[nH]n2)cc1,0,0,-
SMILES,p53ts 39C tox,p53ts 32C kill,Imprint erasure
CCc1nn(CC(=O)Nc2ccc(C)c(F)c2)c(=O)c2cc3cc(C)ccc3n12,31.6µM,0,0[10.9 µM]
O=C(CSc1nc2ccccc2o1)Nc1nc2ccccc2s1,0,0,0
CCCCCCC1=Cc2cc(OC)c(OC)cc2C(CC(=O)/C=C/OC)O1 (stereo not drawn),0[9.22 µM],0[9.22 µM],-
COc1ccc2[nH]c3nc(SCc4nnc(-c5ccccc5)o4)nnc3c2c1,0,0,0
Cc1ccc(-c2cn3ccc(C)cc3n2)cc1,0.63µM,0.5µM,0[10.9 µM]
CCCCN(C(=O)NC(=O)Nc1nc2ccc(OC)cc2s1)S(C)(=O)=O,?,13µM,0
CCOCc1cc(CN2CCN(c3ccccc3OC)CC2)c(O)c2ncccc12,20µM,0,0[10.9 µM]
C=C(CC1([C@@H](NP(=O)(c2ccccc2)c2ccccc2)[C@H]2C[C@@H]2CCCC)CC1)c1ccccc1,25µM,0,0
CCN1CCN(c2cc(C)c3cc(NC(=O)c4cc(OC)c(OC)c(OC)c4)ccc3n2)CC1,0,0,0[10.9 µM]
COc1cccc(CNC(=O)CSc2nnc(C)c3c(C)n(-c4ccccc4)nc23)c1OC,25.1µM,0,0[10.9 µM]
CCc1ccc2nc(N3CCN(C(=O)c4ccco4)CC3)sc2c1,?,0,0[10.9 µM]
CCN(Cc1ccccc1)C(=O)Nc1ccc2c(c1)N(C)C(=O)c1ccccc1S2,0,0,0[10.9 µM]
